Consider twelve compounds from PubChem BioAssay (Tox21).

Values joined by “and” are separate entries in the source; they are usually repeats but may differ in a detail not shown here. Identical values can stand only once. A structure can be active in one record and inactive in another. Active and inactive are the calls of the source. Unless noted, the call rests on the fitted dose curve; in most records, active means well fitted curve in the direction sought with a large enough effect in the repeat runs; inconclusive means weak or mixed curves; inactive means no such curve, though single readings can be large; an effect the other way counts as inactive or inconclusive.

Experiment [1] is described as follows: qHTS assay to identify small molecule antagonists of the thyroid receptor (TR) signaling pathway (AID 743065). Further: series mostly up to about 70 µM; nearly all actives have a fitted effect of over 55% in size. In a few lines:
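GH3.TRE-Luc rat pituitary cells carrying two TR response elements driving luciferase were plated for 4 h, given compound plus 1 nM T3 (final), and incubated 23.5 h at 37 C. ONE-Glo luminescence measured reporter inhibition; CellTiter-Fluor fluorescence tracked cytotoxicity.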
A general note: In qHTS, concentration-response curves come from the screen itself.

In experiment [2] the test system is thyroid hormone receptor (rat, GH3 cells). The experiment in a line: qHTS assay to identify small molecule agonists of the thyroid receptor (TR) signaling pathway (AID 743066; calls by dose curve).
Experiment [3] in a line: qHTS assay to identify small molecule antagonists of the estrogen receptor alpha (ER-alpha) signaling pathway - cell viability counter screen (AID 743074; calls by dose curve; further: nearly all actives have a fitted effect of over 45% in size).
Experiment [4] can be described thus: qHTS assay to identify small molecule antagonists of the estrogen receptor alpha (ER-alpha) signaling pathway using the BG1 cell line - cell viability counter screen (AID 743081).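 Further: compound given together with 17beta-estradiol as the ER stimulus; nearly all actives have a fitted effect of over 45% in size.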 Further: potency means the concentration at half of the fitted maximal effect.
The target of a further experiment is Aromatase (Homo sapiens) (UniProt P11511). The experiment in a line: qHTS assay to identify aromatase inhibitors (AID 743083). Further: series mostly up to about 70 µM; nearly all actives have a fitted effect of over 55% in size.
The nature of experiment [5]: qHTS assay to identify aromatase inhibitors - cell viability counter screen (AID 743084).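 Further: cells stimulated with testosterone during compound exposure; nearly all actives have a fitted effect of over 55% in size.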 Further: potency means the concentration at half of the fitted maximal effect.
Experiment [6] concerns the target Aryl hydrocarbon receptor (Homo sapiens) (UniProt P35869). The experiment in a line: qHTS assay to identify small molecule that activate the aryl hydrocarbon receptor (AhR) signaling pathway (AID 743085). Further: nearly all actives have a fitted effect of over 15% in size. Further: potency means the concentration at half of the fitted maximal effect.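 On activation: HG2L7.5c1 human HepG2 liver cells with stably integrated DRE-driven firefly reporter; series mostly up to about 70 µM.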 In a few lines: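 Compounds were tested in HepG2 hepatocellular carcinoma cells harbouring a stably integrated luciferase gene under control of 20 DREs. Increased reporter signal after 24 h treatment at 37C was taken as AhR activation.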

The nature of experiment [7]: qHTS assay to identify small molecule that activate the aryl hydrocarbon receptor (AhR) signaling pathway - cell viability counter screen (AID 743086). Further: nearly all actives have a fitted effect of over 45% in size. Further: potency means the concentration at half of the fitted maximal effect. Put shortly: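 HepG2-AhR-luc (HG2L7.5c1) cells, 4000/well, were preincubated 5 h at 37C, exposed to compound in qHTS format for 24 hr at 37C, then given CellTiter-Fluor for 30 min; viability was read as fluorescence in the reporter wells.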

Experiment [8] deals with Peroxisome proliferator-activated receptor gamma (Homo sapiens) (UniProt P37231). Kind of experiment: qHTS assay to identify small molecule agonists of the peroxisome proliferator-activated receptor gamma (PPARg) signaling pathway (AID 743094; active means well fitted activation curve with a large enough effect in the signal ratio in the repeat runs, not every such curve was filed as active; inconclusive means weak or mixed curves, or effect the other way; inactive means no such curve, though single readings can be large or run the other way; the % refers to the signal ratio). In a few lines:
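GeneBLAzer PPARg UAS-bla HEK293H cells carrying a stably integrated beta-lactamase reporter were pre-incubated 5 h at 37C, then exposed to compounds in DMSO for 17 h at 37C; LiveBLAzer B/G FRET substrate was added for 1 h at room temperature and fluorescence read.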

Experiment [9] is described as follows: qHTS assay to identify small molecule antagonists of the peroxisome proliferator-activated receptor gamma (PPARg) signaling pathway - cell viability counter screen (AID 743194). Further: nearly all actives have a fitted effect of over 55% in size. In a few lines: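 PPARg-UAS-bla HEK293H cells were plated, rested 5 h at 37 C, then treated with compounds plus rosiglitazone (50 nM final) for 17 h at 37 C; viability was then read by CellTiter-Glo luminescence after 30 min at room temperature.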

Experiment [10] can be described thus: qHTS assay for small molecule agonists of the antioxidant response element (ARE) signaling pathway (AID 743202; active means well fitted activation curve with a large enough effect in the signal ratio in the repeat runs, not every such curve was filed as active; inconclusive means weak or mixed curves, or effect the other way; inactive means no such curve, though single readings can be large or run the other way; the % refers to the signal ratio). Put shortly:
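Read-out: LiveBLAzer B/G FRET substrate fluorescence after 2 h at room temperature, following 16 h compound treatment at 37 C of HepG2 cells carrying an ARE-driven beta-lactamase reporter.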

The nature of experiment [11]: qHTS assay for small molecule agonists of the antioxidant response element (ARE) signaling pathway - cell viability counter screen (AID 743203; calls by dose curve; further: nearly all actives have a fitted effect of over 55% in size). In a few lines: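 CellSensor ARE-bla HepG2 cells, 2,000 per well, rested 5 hrs at 37C/5% CO2, then exposed to compound in DMSO for 16 hrs; viability read as CellTiter-Glo luminescence after 30 min at room temperature, in the reporter wells.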

Experiment [12] can be described thus: qHTS assay for small molecule activators of the heat shock response signaling pathway - cell viability counter screen (AID 743209). Further: nearly all actives have a fitted effect of over 50% in size. In a few lines:
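CellSensor HSE-bla HeLa cells, plated overnight at 37 C/5% CO2, were exposed to compounds in DMSO for 5 h at 37 C. Viability was then read in the same wells by CellTiter-Glo luminescence after 30 min at room temperature.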

Experiment [13] in a line: qHTS assay for small molecule activators of the heat shock response signaling pathway (AID 743210; active means well fitted activation curve with a large enough effect in the signal ratio in the repeat runs, with a control signal flat, not every such curve was filed as active; inconclusive means weak or mixed curves; the % refers to the signal ratio; further: series mostly up to about 63 µM). Put shortly: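 HSE-bla HeLa cells (beta-lactamase reporter under heat shock response elements) were exposed to compounds for 5 h at 37 C, then loaded with LiveBLAzer B/G FRET substrate for 2.5 h at room temperature before fluorescence reading.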
Experiment [14] concerns the target Estrogen receptor (Homo sapiens) (UniProt P03372). Kind of experiment: qHTS assay to identify small molecule antagonists of the estrogen receptor alpha (ER-alpha) signaling pathway (AID 743069; active means well fitted curve in the direction sought with a large enough effect in the signal ratio in the repeat runs, not every such curve was filed as active; inconclusive means weak or mixed curves, or effect the other way; inactive means no such curve, though single readings can be large or run the other way; the % refers to the signal ratio). In a few lines: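 HEK293 cells stably carrying an ER-alpha-UAS-bla beta-lactamase reporter were pre-cultured overnight in 2% charcoal-stripped FBS medium. Test compounds in DMSO were added together with 17beta-estradiol for 18 hr at 37C. Read-out was fluorescence after 2 hr with LiveBLAzer B/G FRET substrate at room temperature.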

Experiment [15] has the same target. The experiment in a line: qHTS assay to identify small molecule agonists of the estrogen receptor alpha (ER-alpha) signaling pathway (AID 743075; calls by dose curve; further: potency means the concentration at half of the fitted maximal effect).
The target is the same in experiment [16]. Kind of experiment: qHTS assay to identify small molecule agonists of the estrogen receptor alpha (ER-alpha) signaling pathway using the BG1 cell line (AID 743079). Further: nearly all actives have a fitted effect of over 20% in size. Further: potency means the concentration at half of the fitted maximal effect.
Experiment [17] can be described thus: qHTS assay to identify small molecule antagonists of the estrogen receptor alpha (ER-alpha) signaling pathway using the BG1 cell line (AID 743080; calls by dose curve;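 further: BG1 cells stimulated with 17beta-estradiol alongside compound; series mostly up to about 70 µM; nearly all actives have a fitted effect of over 25% in size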). Put shortly:
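BG1Luc4E2, endogenous ER-alpha, 4xERE-luc; 5 d charcoal-stripped FBS, phenol red free; 24 h plating; cpd + 17beta-estradiol 21.5 h, 37 C/5% CO2; CellTiter-Fluor viability 30 min, then ONE-Glo luciferase 30 min RT.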

Experiment [18] concerns the target Peroxisome proliferator-activated receptor gamma (Homo sapiens) (UniProt P37231). Kind of experiment: qHTS assay to identify small molecule antagonists of the peroxisome proliferator-activated receptor gamma (PPARg) signaling pathway (AID 743191; calls by dose curve; further: series mostly up to about 63 µM; nearly all actives have a fitted effect of over 30% in size). In a few lines: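 GeneBLAzer PPARg UAS-bla HEK293H cells carrying a UAS-driven beta-lactamase reporter were plated at 3000 cells/well, preincubated 5 h at 37C, then given compound for 17 h at 37C; LiveBLAzer B/G FRET substrate was read after 1 h at room temperature.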

Sequence of Aryl hydrocarbon receptor (Homo sapiens) (P35869 whole entry, looked up): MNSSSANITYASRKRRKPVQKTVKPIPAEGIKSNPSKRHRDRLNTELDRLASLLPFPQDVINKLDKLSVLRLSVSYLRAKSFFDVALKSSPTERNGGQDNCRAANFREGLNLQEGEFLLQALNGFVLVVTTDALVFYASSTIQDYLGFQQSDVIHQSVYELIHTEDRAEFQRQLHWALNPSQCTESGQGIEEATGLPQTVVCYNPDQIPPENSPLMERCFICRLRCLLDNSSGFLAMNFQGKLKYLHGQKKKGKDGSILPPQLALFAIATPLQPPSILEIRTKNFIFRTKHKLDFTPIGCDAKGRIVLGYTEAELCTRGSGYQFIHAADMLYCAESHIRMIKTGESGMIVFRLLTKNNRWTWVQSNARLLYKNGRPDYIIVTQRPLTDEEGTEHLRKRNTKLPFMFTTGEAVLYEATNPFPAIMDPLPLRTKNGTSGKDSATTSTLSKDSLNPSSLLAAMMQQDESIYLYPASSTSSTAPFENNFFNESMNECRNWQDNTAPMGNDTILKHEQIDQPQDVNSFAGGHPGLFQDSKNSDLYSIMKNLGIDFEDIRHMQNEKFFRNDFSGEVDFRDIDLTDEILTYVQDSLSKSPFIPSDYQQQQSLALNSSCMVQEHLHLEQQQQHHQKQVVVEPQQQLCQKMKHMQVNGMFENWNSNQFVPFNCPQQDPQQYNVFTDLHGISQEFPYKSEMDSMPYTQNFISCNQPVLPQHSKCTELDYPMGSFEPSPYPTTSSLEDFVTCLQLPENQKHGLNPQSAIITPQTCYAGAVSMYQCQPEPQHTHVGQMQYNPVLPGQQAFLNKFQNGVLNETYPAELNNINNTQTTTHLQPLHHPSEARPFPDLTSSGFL
Sequence of Estrogen receptor (Homo sapiens) (P03372 whole entry, looked up): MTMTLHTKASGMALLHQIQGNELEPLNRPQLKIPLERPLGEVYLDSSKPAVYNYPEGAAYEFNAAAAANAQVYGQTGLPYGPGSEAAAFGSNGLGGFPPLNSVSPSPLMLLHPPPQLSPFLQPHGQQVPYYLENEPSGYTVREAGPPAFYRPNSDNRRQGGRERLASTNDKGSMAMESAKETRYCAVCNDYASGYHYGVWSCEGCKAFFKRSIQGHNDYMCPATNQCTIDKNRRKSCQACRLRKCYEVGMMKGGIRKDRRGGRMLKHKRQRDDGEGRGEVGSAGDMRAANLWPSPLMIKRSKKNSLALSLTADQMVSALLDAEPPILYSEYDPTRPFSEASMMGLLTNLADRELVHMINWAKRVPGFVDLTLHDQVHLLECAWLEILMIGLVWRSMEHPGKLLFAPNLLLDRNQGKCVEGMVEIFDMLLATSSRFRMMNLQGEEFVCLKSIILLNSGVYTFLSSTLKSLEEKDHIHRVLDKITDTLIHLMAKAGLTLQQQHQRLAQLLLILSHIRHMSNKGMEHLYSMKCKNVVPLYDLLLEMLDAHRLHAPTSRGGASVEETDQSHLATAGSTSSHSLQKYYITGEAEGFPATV
Sequence of Aromatase (Homo sapiens) (P11511 whole entry, looked up): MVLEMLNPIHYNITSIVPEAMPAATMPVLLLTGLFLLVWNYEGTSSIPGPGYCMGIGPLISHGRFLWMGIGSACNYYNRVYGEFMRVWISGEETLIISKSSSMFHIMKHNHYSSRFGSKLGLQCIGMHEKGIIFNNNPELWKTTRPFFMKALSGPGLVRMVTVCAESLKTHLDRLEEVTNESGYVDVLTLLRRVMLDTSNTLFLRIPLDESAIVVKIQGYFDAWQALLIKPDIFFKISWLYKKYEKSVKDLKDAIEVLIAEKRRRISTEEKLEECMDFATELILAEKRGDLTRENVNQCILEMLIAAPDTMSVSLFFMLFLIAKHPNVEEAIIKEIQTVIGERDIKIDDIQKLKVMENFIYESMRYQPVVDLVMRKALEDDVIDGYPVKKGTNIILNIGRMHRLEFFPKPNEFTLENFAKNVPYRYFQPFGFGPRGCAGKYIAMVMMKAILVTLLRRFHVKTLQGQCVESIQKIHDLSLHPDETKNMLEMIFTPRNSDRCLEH
Sequence of Peroxisome proliferator-activated receptor gamma (Homo sapiens) (P37231 whole entry, looked up): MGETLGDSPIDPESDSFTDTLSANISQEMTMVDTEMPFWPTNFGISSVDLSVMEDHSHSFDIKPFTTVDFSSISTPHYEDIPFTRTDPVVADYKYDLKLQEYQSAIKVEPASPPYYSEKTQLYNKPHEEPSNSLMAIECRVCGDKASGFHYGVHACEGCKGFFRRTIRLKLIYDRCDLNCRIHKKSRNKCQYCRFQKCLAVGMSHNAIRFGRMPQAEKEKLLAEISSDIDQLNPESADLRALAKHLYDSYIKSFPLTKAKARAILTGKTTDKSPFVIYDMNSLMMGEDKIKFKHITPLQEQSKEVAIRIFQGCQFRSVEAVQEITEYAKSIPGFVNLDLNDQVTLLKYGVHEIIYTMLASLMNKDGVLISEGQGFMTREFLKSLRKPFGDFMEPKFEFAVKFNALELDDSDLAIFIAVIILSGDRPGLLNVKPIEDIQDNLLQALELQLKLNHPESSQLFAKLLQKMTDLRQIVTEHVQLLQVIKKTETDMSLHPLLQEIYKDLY

In the case of `C=CCc1ccc(OC)c(OC)c1`, the Potency entry (in experiment [1]; in experiment [4]; in the experiment with Aromatase (Homo sapiens); in experiment [5]; in experiment [6]; in experiment [7]) was “inactive” each time. Also, the Potency result in [10] and in experiment [11] was “inactive” each time. Besides, the call in [2], in [3], in [8], in experiment [9], in [12] and in experiment [13] was inactive.

For the compound `C=C(C)C(=O)OCC(C)C`, the Potency entry (in experiment [1]; in [14]; in [15]; in experiment [16]; in experiment [4]; with Aromatase (Homo sapiens)) was “inactive” in each case. Besides, the Potency entry in [5], in experiment [6], in experiment [7], in experiment [10] and in experiment [11] was “inactive” throughout. For the same compound, the compound was classed as inactive in [2], in [3], in experiment [17], in experiment [8], in [18] and in [12]. Besides, the compound was classed as inactive in experiment [13].

Take `O=S(=O)(O)c1ccc(N=Nc2c(O)ccc3cc(S(=O)(=O)O)ccc23)cc1`: the Potency entry (in [1]; in experiment [14]; in [15]; in [16]; with Aromatase (Homo sapiens); in [6]) was “inactive” each time. The Potency entry in experiment [11] is “inactive”. For the same compound, the compound was called inactive in experiment [2], in [3], in experiment [17], in experiment [9], in experiment [12] and in experiment [13]. Moreover, the Potency was 27.4 µM (active) and 27.3 µM (active) in experiment [4]; 15.4 µM (active) and 19.3 µM (active) in [5]; 13.7 µM (active) and 8.63 µM (active) in [7].

Take `O=C(O)/C=C/C(=O)O`: the Potency entry in [10] and in experiment [11] was “inactive” throughout. The compound was classed as inactive in experiment [12] and in [13].

Consider `C[Si]1(C)O[Si](C)(C)O[Si](C)(C)O[Si](C)(C)O1`, for which the Potency result (in experiment [1]; in experiment [14]; in [15]; in experiment [16]; in experiment [4]; in the experiment with Aromatase (Homo sapiens)) was “inactive” in each case. The Potency result in [5], in experiment [6], in experiment [7], in experiment [10] and in experiment [11] was “inactive” in each case. In addition, the call in experiment [2], in experiment [3], in [17], in experiment [8], in experiment [12] and in experiment [13] was inactive.

Regarding `CC(O)CC(C)(C)O` (stereo not drawn), the Potency entry (in experiment [1]; in experiment [4]; with Aromatase (Homo sapiens); in [5]; in experiment [6]; in [7]) was “inactive” in each case. For the same compound, in [11], the Potency entry was “inactive”. For the same compound, the call in [2], in [8], in experiment [12] and in experiment [13] was inactive.

With `COc1ccc([N+](=O)[O-])cc1N`, the Potency result (in experiment [1]; in experiment [14]; in [15]; in experiment [16]; in experiment [4]; with Aromatase (Homo sapiens)) was “inactive” each time. Further, the Potency entry in [5], in experiment [7], in experiment [10] and in [11] was “inactive” each time. The compound was classed as inactive in experiment [2], in experiment [3], in [17], in [8], in experiment [18] and in experiment [12]. In [13], the compound was classed as inactive.

Consider `CCOC(=O)n1ccn(C)c1=S`, for which the Potency result (in [14]; in [15]; in experiment [16]; in [4]; with Aromatase (Homo sapiens); in [5]) was “inactive” throughout. Also, the Potency entry in [6], in [7], in [10] and in experiment [11] was “inactive” each time. The compound was called inactive in experiment [3], in experiment [17], in experiment [8], in experiment [18], in experiment [9] and in experiment [12]. For the same compound, the outcome in experiment [13] was inactive.

As for `CC(C)=CCl`, the Potency result (in [1]; in [14]; in [4]; with Aromatase (Homo sapiens); in experiment [5]; in experiment [6]) was “inactive” throughout. Also, the Potency result in experiment [7] and in [11] was “inactive” in each case. In addition, the call in experiment [2], in experiment [17], in [9], in experiment [12] and in [13] was inactive. In addition, the Potency in experiment [15] is 49.6 µM [inconclusive] (active) and inactive; in [16], 17.4 µM (active) and inactive.

Take `C=Cc1ccc(C)cc1`: the Potency result (in experiment [1]; in experiment [4]; with Aromatase (Homo sapiens); in [5]; in experiment [6]; in [7]) was “inactive” in each case. Further, the Potency entry in [11] is “inactive”. Besides, the outcome in [2], in experiment [8], in [18], in experiment [9], in experiment [12] and in experiment [13] was inactive.

Regarding `O=C(O)c1cc2ccccc2cc1O`, the Potency result (in [1]; in experiment [14]; in experiment [4]; in the experiment with Aromatase (Homo sapiens); in experiment [5]; in experiment [7]) was “inactive” each time. Also, the Potency result in [10] and in experiment [11] was “inactive” in each case. Besides, the result in experiment [2], in [3], in experiment [17], in experiment [8], in experiment [18] and in [12] was inactive. The Potency entry in experiment [15] is “inactive and 49 µM [activator] (active)”; in experiment [16], 54.1 µM (active) and 48.6 µM (active); in experiment [6], 60.7 µM (active) and 30.6 µM (active).

Turning to `O=C(O)Cn1c(=O)n(Cc2ccc(Br)cc2F)c(=O)c2ccc(Cl)cc21`, the Potency entry (in [1]; in experiment [14]; in [15]; in [16]; with Aromatase (Homo sapiens); in experiment [6]) was “inactive” throughout. Moreover, the Potency result in experiment [10] and in [11] was “inactive” each time. Besides, the call in experiment [2], in experiment [3], in [17], in [9], in experiment [12] and in experiment [13] was inactive.
